Drawing on PubChem BioAssay (NCI), this text covers growth for eight compounds.

Some test systems named below: OVCAR-8 ovarian; OVCAR-5 ovarian; OVCAR-4 ovarian; SK-OV-3 ovarian; IGROV1 ovarian; OVCAR-3 ovarian; HS 578T breast; NCI/ADR-RES ovarian; T-47D breast; BT-549 breast; SW-620 colon; MCF7 breast; HCT-116 colon; HCC-2998 colon; KM12 colon; RPMI-8226 leukemia; MDA-MB-435 melanoma.
Common to all, as to assay: NCI-60 one-dose screen, 48 h (100 = growth as untreated, 0 = no growth, -100 = all killed)
Holding throughout (conditions): 10 µM unless noted

The structures appear in SMILES notation. Values joined by “and” are separate entries in the source; they are usually repeats but may differ in a detail not shown here. Equal entries are not always repeated. The panel holds about 83,000 compounds, 20% with a hit somewhere; the sample as a whole holds those more often.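 Method: cells in 96-well plates; compound added at one concentration; 48 h incubation; percent growth measured; values under 10 scored active.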 Active and inactive are the calls of the source.

Take `CCOc1ccc2nc3cc(N)ccc3c(N)c2c1`: the growth was 28.9% (inactive) and 29.6% (inactive) in the test on OVCAR-8 ovarian; 94.1% (inactive) and 99.6% (inactive) in the test with OVCAR-5 ovarian; 56.6% (inactive) and 49.2% (inactive) with OVCAR-4 ovarian; 61% (inactive) and 76.5% (inactive) in the test with SK-OV-3 ovarian; 69.9% (inactive) and 99.4% (inactive) in the test with IGROV1 ovarian; 35.3% (inactive) and 22.8% (inactive) with OVCAR-3 ovarian. The growth with HS 578T breast is 28.8% (inactive); in the test on NCI/ADR-RES ovarian, 88.4% (inactive) and 71.8% (inactive); in the test on T-47D breast, 7.14% (active) and -4.55% (active); with BT-549 breast, 35.7% (inactive) and -3.05% (active); in the test with SW-620 colon, 46.1% (inactive) and 50% (inactive); with MCF7 breast, 16.8% (inactive). Further, the growth in the test with HCT-116 colon is 46.4% (inactive) and 29.6% (inactive); with HCC-2998 colon it was 45.3% (inactive) and 46.1% (inactive); in the test with KM12 colon, 45.1% (inactive) and 31.5% (inactive).
For the compound `CNC(=O)c1cccnc1`, the growth in the test on RPMI-8226 leukemia is 112% (inactive); in the test on OVCAR-8 ovarian, 100% (inactive); in the test on OVCAR-5 ovarian, 110% (inactive); in the test on OVCAR-4 ovarian, 108% (inactive); in the test with IGROV1 ovarian it was 111% (inactive); in the test on OVCAR-3 ovarian it was 116% (inactive). The growth with HS 578T breast was 107% (inactive); in the test on NCI/ADR-RES ovarian, 97% (inactive); in the test with BT-549 breast, 101% (inactive); with MDA-MB-435 melanoma, 105% (inactive); in the test with SW-620 colon, 106% (inactive); with MCF7 breast, 105% (inactive). Also, the growth was 103% (inactive) with HCT-116 colon, 110% (inactive) in the test on HCC-2998 colon and 110% (inactive) with KM12 colon.
As for `NCCSC(C[N+](=O)[O-])c1ccccc1Cl` (centres undefined), the growth was 61% (inactive) in the test on OVCAR-8 ovarian; 99.5% (inactive) in the test with OVCAR-5 ovarian; 102% (inactive) in the test on OVCAR-4 ovarian; 112% (inactive) in the test on SK-OV-3 ovarian; -75.7% (active) with OVCAR-3 ovarian; -1.76% (active) in the test with HS 578T breast. The growth in the test with NCI/ADR-RES ovarian was 106% (inactive); in the test on T-47D breast, 87.5% (inactive); in the test on BT-549 breast, 81.1% (inactive); in the test on MDA-MB-435 melanoma it was -24.7% (active); in the test on SW-620 colon it was -51.3% (active); in the test with MCF7 breast it was -19.1% (active). Besides, the growth was -83.9% (active) in the test with HCT-116 colon, -77.8% (active) with HCC-2998 colon and -55.6% (active) in the test with KM12 colon.
In the case of `CCOc1ccc(Nc2c3ccccc3nc3ccccc23)cc1`, the growth is 81.3% (inactive) and 18% (inactive) and -19.7% (active) with RPMI-8226 leukemia; 83.6% (inactive) and 22.9% (inactive) and 36.9% (inactive) with OVCAR-8 ovarian; 90.8% (inactive) and 29.4% (inactive) and 47.8% (inactive) with OVCAR-5 ovarian; 90.9% (inactive) and 36.4% (inactive) and 37.9% (inactive) with OVCAR-4 ovarian; 92.1% (inactive) and 20.4% (inactive) and 16.5% (inactive) in the test on IGROV1 ovarian; 96.5% (inactive) and 17.9% (inactive) and 35.1% (inactive) with OVCAR-3 ovarian. The growth with HS 578T breast was 88.5% (inactive) and 60.2% (inactive) and 61.7% (inactive); in the test on NCI/ADR-RES ovarian, 82.8% (inactive) and 22.6% (inactive) and 16.8% (inactive); in the test on T-47D breast, 91.5% (inactive) and 13.1% (inactive) and 22.8% (inactive); in the test on BT-549 breast, 94.4% (inactive) and 41.6% (inactive) and -3.76% (active); with MDA-MB-435 melanoma, 103% (inactive) and 24.5% (inactive) and 30.9% (inactive); in the test on SW-620 colon, 92.8% (inactive) and 21% (inactive) and 29.1% (inactive). For the same compound, the growth in the test with MCF7 breast was 91.3% (inactive) and 20.1% (inactive) and 8.99% (active); with HCT-116 colon, 87.6% (inactive) and -13.1% (active) and 13.2% (inactive); in the test on HCC-2998 colon, 39.8% (inactive); with KM12 colon it was 99.8% (inactive) and 18% (inactive) and 33.3% (inactive).
In the case of `COc1ccc2c(=O)cc(-c3ccccc3)[nH]c2c1`, the growth with OVCAR-8 ovarian is 17.5% (inactive) and 8.21% (active); with OVCAR-5 ovarian, 49.4% (inactive) and 46.3% (inactive); in the test with OVCAR-4 ovarian, 53.1% (inactive) and 36.7% (inactive); in the test with SK-OV-3 ovarian, 5.46% (active) and 23.9% (inactive); in the test with IGROV1 ovarian it was 33.2% (inactive); with OVCAR-3 ovarian it was -47.7% (active) and -45.4% (active). The growth in the test on HS 578T breast was 31.5% (inactive) and 58.9% (inactive); in the test with NCI/ADR-RES ovarian, -12.9% (active); in the test on T-47D breast it was 50.7% (inactive) and 57.1% (inactive); in the test on MDA-MB-435 melanoma it was -46.6% (active) and -12% (active); with SW-620 colon, 23.1% (inactive) and 33.3% (inactive); in the test with MCF7 breast, 18.2% (inactive) and 14.8% (inactive). For the same compound, the growth in the test with HCT-116 colon was 16.7% (inactive) and 8.27% (active); in the test on HCC-2998 colon, 17.4% (inactive) and 2.14% (active); with KM12 colon it was 14.1% (inactive) and 8% (active).
Consider `CC1CC(=O)N(N(C)C)C2(C#N)C(=O)N=C(N)C12C#N` (centres undefined), for which, in the test with MCF7 breast, the growth is -67.7% [100 µM] (active) and -64.1% [100 µM] (active).
For the compound `Oc1ccc(/C=C/c2ccccc2)cc1`, the growth is 61.3% (inactive) and 81.8% (inactive) with RPMI-8226 leukemia; 66.2% (inactive) and 50.5% (inactive) with OVCAR-8 ovarian; 97.5% (inactive) and 140% (inactive) with OVCAR-5 ovarian; 61.5% (inactive) in the test on OVCAR-4 ovarian; 94.8% (inactive) and 99.4% (inactive) in the test on SK-OV-3 ovarian; 57.5% (inactive) and 59.9% (inactive) in the test on IGROV1 ovarian. For the same compound, the growth in the test on OVCAR-3 ovarian was 79.1% (inactive) and 76.5% (inactive); with HS 578T breast it was 86.7% (inactive); with NCI/ADR-RES ovarian it was 43.5% (inactive) and 41.6% (inactive); with T-47D breast, 97.4% (inactive) and 92.3% (inactive); in the test on BT-549 breast, 62.6% (inactive) and 68.1% (inactive); in the test on MDA-MB-435 melanoma, 76% (inactive) and 74.8% (inactive). Moreover, the growth was 72.1% (inactive) and 62.7% (inactive) in the test with SW-620 colon; 65% (inactive) and 75% (inactive) in the test on MCF7 breast; 86.8% (inactive) and 86.5% (inactive) in the test with HCC-2998 colon; 54% (inactive) and 54.6% (inactive) in the test on KM12 colon.
For `O=C(CN1CCN(c2cc3c(cc2F)c(=O)c(C(=O)O)cn3C2CC2)CC1)Nc1ccc(Cl)cc1`, the growth was 72.2% (inactive) in the test with RPMI-8226 leukemia; 78.8% (inactive) and 95% (inactive) in the test on OVCAR-8 ovarian; 105% (inactive) and 96% (inactive) in the test on OVCAR-5 ovarian; 85.3% (inactive) and 83.2% (inactive) with OVCAR-4 ovarian; 63.4% (inactive) and 82.2% (inactive) in the test on SK-OV-3 ovarian; 93.8% (inactive) and 97.3% (inactive) with IGROV1 ovarian. Further, the growth in the test on OVCAR-3 ovarian is 94.4% (inactive) and 102% (inactive); in the test with HS 578T breast, 87.7% (inactive) and 93.6% (inactive); in the test on NCI/ADR-RES ovarian, 101% (inactive) and 96.9% (inactive); in the test with T-47D breast, 59.1% (inactive) and 92.4% (inactive); in the test with BT-549 breast it was 55.8% (inactive); with MDA-MB-435 melanoma, 88.4% (inactive) and 92.1% (inactive). Besides, the growth in the test with SW-620 colon was 101% (inactive) and 110% (inactive); with MCF7 breast it was 94.3% (inactive) and 96.4% (inactive); in the test with HCC-2998 colon, 85.8% (inactive) and 103% (inactive); with KM12 colon, 82.9% (inactive) and 93.9% (inactive).
